Inconclusive results are not listed. Active and inactive are the calls of the source. Unless noted, calls follow the shape of the dose curve; as a rule, active = well fitted curve in the direction sought with a large enough effect; inconclusive = small, poorly fitted or top-dose-only effect, or another doubt; inactive = no such curve, though single readings can be large; an effect the other way counts as inactive or inconclusive.
How the values were obtained:
[1] = Validation screen for small molecules that induce DNA re-replication in SW480 colon adenocarcinoma cells (AID 504364)
How it was run: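 Image-based DNA content read-out: Hoechst stain 40 min, total nuclear fluorescence intensity (ex 405 nm, em 500-530 nm) after 48 h compound exposure of 250 SW480 cells/well at 37 C, 5% CO2, versus DMSO vehicle.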

[2] = target: Peptidyl-prolyl cis-trans isomerase NIMA-interacting 1 (Homo sapiens) (UniProt Q13526); assay: qHTS Validation Assay to Find Inhibitors of Pin1 (AID 504536; active = well fitted inhibition curve with a large enough effect in the polarisation, with a control signal flat, not every such curve was filed as active; the % refers to the polarisation)
Sequence of Peptidyl-prolyl cis-trans isomerase NIMA-interacting 1 (Homo sapiens) (Q13526 whole entry, looked up): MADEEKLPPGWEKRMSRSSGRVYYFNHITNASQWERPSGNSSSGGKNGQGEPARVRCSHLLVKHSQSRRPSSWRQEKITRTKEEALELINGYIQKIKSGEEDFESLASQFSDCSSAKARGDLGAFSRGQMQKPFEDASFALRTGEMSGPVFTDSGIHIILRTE
How it was run: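 Fluorescence polarization competition: compounds (titration) displace HiFluor-488-labeled Pin1-1b peptide from Pin1 (0.3 uM final) in pH 7.5 HEPES buffer with DTT, 10 min at room temperature; %Activity normalized to no-enzyme wells, curves fitted.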

[3] = target: Phosphoglycerate kinase, glycosomal (Trypanosoma brucei brucei) (UniProt P07378); assay: qHTS Validation Assay to Find Inhibitors of Phosphoglycerate Kinase (AID 504547)
Sequence of Phosphoglycerate kinase, glycosomal (Trypanosoma brucei brucei) (P07378 whole entry, looked up): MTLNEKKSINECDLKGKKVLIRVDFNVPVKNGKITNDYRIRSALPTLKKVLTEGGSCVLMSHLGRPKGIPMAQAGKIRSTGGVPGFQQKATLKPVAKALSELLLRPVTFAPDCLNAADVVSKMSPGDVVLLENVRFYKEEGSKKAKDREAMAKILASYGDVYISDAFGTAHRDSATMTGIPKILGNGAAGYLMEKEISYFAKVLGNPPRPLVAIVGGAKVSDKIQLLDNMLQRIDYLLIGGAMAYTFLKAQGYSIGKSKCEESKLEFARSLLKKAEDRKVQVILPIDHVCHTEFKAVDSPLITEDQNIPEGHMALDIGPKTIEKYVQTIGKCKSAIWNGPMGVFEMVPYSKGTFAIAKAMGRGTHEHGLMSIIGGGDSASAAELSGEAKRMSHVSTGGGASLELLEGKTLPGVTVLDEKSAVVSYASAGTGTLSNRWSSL
How it was run: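 In TEA buffer (100mM, pH 7.6) containing 5mM MgCl2 and 0.01% Tween-20, the GAPDH-coupled PGK reaction proceeded for 60 minutes at room temperature before a single luminescence reading using Kinase-Glo Plus.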

[4] = target: phosphoglycerate mutase (Leishmania major) (UniProt Q4Q090); assay: qHTS Validation Assay to Find Inhibitors of Phosphoglycerate Mutase (AID 504548); also: series mostly up to about 58 µM
Sequence of phosphoglycerate mutase (Leishmania major) (Q4Q090 1-553): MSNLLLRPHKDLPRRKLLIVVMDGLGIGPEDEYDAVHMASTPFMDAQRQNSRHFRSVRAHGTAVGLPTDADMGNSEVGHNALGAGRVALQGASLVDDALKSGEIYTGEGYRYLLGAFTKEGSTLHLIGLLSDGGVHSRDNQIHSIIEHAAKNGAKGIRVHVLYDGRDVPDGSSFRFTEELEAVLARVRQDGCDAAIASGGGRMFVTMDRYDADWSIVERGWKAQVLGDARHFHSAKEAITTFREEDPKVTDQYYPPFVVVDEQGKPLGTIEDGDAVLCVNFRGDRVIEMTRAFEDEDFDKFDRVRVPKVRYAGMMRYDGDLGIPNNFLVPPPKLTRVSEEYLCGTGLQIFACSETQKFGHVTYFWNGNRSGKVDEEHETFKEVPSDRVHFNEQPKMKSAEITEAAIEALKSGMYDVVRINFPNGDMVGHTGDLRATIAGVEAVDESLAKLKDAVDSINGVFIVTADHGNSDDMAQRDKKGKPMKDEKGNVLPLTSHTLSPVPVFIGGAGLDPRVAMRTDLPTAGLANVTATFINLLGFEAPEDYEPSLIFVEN
How it was run: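 Lm PGAM at 1.25 nM final with substrate in 100 mM TEA pH 7.6, 5 mM MgCl2, 0.01% Tween-20; 45 min at room temperature. Kinase-GloPlus added, 10 min, end-point luminescence read.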

[5] = target: Ubiquitin carboxyl-terminal hydrolase 1 (Homo sapiens) (UniProt O94782); assay: Inhibitors of USP1/UAF1: Pilot qHTS (AID 504865);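 also: rhodamine fluorescence freed from ubiquitin-rhodamine substrate followed over time; top concentration of the series differs between compounds; nearly all actives have a fitted effect of over 35% in size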
Sequence of Ubiquitin carboxyl-terminal hydrolase 1 (Homo sapiens) (O94782 whole entry, looked up): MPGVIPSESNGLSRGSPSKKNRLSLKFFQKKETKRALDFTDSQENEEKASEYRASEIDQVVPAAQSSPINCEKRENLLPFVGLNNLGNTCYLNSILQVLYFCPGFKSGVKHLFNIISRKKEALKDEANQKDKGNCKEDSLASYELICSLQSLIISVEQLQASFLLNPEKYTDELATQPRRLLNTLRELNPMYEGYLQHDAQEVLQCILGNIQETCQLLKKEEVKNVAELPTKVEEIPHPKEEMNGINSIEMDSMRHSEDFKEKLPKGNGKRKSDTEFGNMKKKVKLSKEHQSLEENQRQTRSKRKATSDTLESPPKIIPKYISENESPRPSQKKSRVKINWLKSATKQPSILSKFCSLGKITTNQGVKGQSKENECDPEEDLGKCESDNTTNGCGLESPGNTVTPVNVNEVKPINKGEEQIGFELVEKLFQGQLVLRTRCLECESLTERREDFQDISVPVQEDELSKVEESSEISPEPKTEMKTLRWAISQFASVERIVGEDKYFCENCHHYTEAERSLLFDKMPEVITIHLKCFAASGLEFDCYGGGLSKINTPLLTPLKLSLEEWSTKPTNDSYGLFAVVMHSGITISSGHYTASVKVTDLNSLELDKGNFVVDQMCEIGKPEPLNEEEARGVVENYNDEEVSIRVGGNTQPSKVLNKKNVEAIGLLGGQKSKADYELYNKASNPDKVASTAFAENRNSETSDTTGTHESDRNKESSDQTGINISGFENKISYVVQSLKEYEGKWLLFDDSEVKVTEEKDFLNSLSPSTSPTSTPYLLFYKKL
How it was run: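 1nM USP1/UAF1 + cpd, 15 min RT; start w/ Ub-Rho 150nM final; kinetic FL 480/540 nm, 6 reads q60 s. Buffer 50mM HEPES pH 7.8, 0.5mM EDTA, 1mM TCEP, 0.01% Tween-20, 0.1 mg/ml BSA.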

[6] = qHTS for Inhibitors of ATXN expression: Validation of Cytotoxic Assay (AID 588349)
How it was run: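 Cytotoxicity counter-screen: ATP-based luminescent viability (CellTiter Glo) after 72 hr exposure of HEK293 cells to a compound titration at 37 degrees C.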

[7] = qHTS for Inhibitors of ATXN expression: Validation (AID 588378); also: series mostly up to about 57 µM; nearly all actives have a fitted effect of over 75% in size
How it was run: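 Cells: HEK293-ATXN2-FFLuc, phenol-red free DMEM, 2 h attachment. Compound pin-transfer, 24 h, 37 degrees C, 5% CO2. CellTiter-Fluor 30 min, Ex405/Em525; Bright-Glo 5 min, luminescence 2 s exposure.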

Measured: Potency

CN1CCN(C2=Nc3ccccc3Oc3ccc(Cl)cc32)CC1
not listed: [6] | [7]
inactive: all other assays above

CC(C(=O)O)c1ccc(CC2CCCC2=O)cc1 (stereo unspecified)
inactive: all assays above

CCC(=O)c1ccc2c(c1)N(CCCN(C)C)c1ccccc1S2
not listed: [6] | [7]
inactive: all other assays above

C[N+](C)(C)CCOC(=O)CCC(=O)OCC[N+](C)(C)C
inactive: all assays above

CCN1CCc2nc(N)oc2CC1
inactive: all assays above

CCCN(CCC)C(=O)C(CCC(=O)O)NC(=O)c1ccccc1 (stereo unspecified)
inactive: all assays above

CCn1cc(C(=O)O)c(=O)c2cc3c(cc21)OCO3
inactive: all assays above

CNC1(C)C2CCC(C2)C1(C)C (stereo unspecified)
inactive: all assays above

C[N+](C)(C)CCOC(N)=O
inactive: all assays above

CNCCC(Oc1ccccc1OC)c1ccccc1 (stereo unspecified)
not listed: [6] | [7]
inactive: all other assays above

OC(CCN1CCCCC1)(c1ccccc1)C1CCCCC1 (stereo unspecified)
not listed: [6] | [7]
inactive: all other assays above

C=CCc1ccccc1OCC(O)CNC(C)C (stereo unspecified)
not listed: [6] | [7]
inactive: all other assays above

CN(C)C/C=C(/c1ccc(Br)cc1)c1cccnc1
not listed: [6] | [7]
inactive: all other assays above

O=C(CCNNC(=O)c1ccncc1)NCc1ccccc1
inactive: all assays above

CCc1c(C)[nH]c2c1C(=O)C(CN1CCOCC1)CC2 (stereo unspecified)
inactive: all assays above

CC(C)NNC(=O)c1ccncc1
inactive: all assays above

OCCN1CCN(CCCN2c3ccccc3C=Cc3ccccc32)CC1
not listed: [6] | [7]
inactive: all other assays above

Cc1nnc(SCC2=C(C(=O)O)N3C(=O)[C@@H](NC(=O)Cn4cnnn4)[C@H]3SC2)s1
inactive: all assays above

NC/C=C/C(=O)O
inactive: all assays above

CCCCNC(=O)NS(=O)(=O)c1ccc(C)cc1
inactive: all assays above

Cc1nc2sccn2c(=O)c1CCN1CCC(=C(c2ccc(F)cc2)c2ccc(F)cc2)CC1
inactive: [1] | [2] | [3] | [4]

CC(=O)Oc1cc(C(C)C)c(OCCN(C)C)cc1C
inactive: all assays above

COc1ccc(CCN(C)CCCC(C#N)(c2cc(OC)c(OC)c(OC)c2)C(C)C)cc1OC (stereo unspecified)
not listed: [6] | [7]
inactive: all other assays above

CCN(Cc1ccncc1)C(=O)C(CO)c1ccccc1 (stereo unspecified)
inactive: all assays above

Cc1nc2ccccn2c(=O)c1CCN1CCC(C(=O)c2ccc(F)cc2)CC1
inactive: all assays above

CN(C)CCOC(=O)COc1ccc(Cl)cc1
inactive: all assays above

CCOC(=O)C1=C(C)NC(C)=C(C(=O)OC)C1c1cccc(Cl)c1Cl (stereo unspecified)
inactive: [1] | [2] | [3] | [4]

C[C@]12CCC(=O)C=C1CC[C@@H]1[C@@H]2CC[C@@]2(C)[C@H]1CC[C@]2(O)C(=O)CO
inactive: all assays above

CC(C)(C)NCC(O)c1cc(O)cc(O)c1 (stereo unspecified)
inactive: all assays above

CCNC(=O)N1CCN(CCCC(c2ccc(F)cc2)c2ccc(F)cc2)CC1
not listed: [6] | [7]
inactive: all other assays above

CNCCCN1c2ccccc2CCc2ccccc21
not listed: [6] | [7]
inactive: all other assays above

Reference: PubChem BioAssay (NCATS)
